# Source: PubChem
# Only some compounds are listed: those with a hit (about 3.3% of all), similar ones and a draw of the others.
# PHOSPHO1 inh: PubChem AID 1565. recombinant PHOSPHO1, absorbance phosphatase assay. inhibition, % at 13.3 µM. actives 1.1% (n = 290,000); in the data active = inhibition above about 60%
# Target sequence (Q8TCT1 whole entry, looked up): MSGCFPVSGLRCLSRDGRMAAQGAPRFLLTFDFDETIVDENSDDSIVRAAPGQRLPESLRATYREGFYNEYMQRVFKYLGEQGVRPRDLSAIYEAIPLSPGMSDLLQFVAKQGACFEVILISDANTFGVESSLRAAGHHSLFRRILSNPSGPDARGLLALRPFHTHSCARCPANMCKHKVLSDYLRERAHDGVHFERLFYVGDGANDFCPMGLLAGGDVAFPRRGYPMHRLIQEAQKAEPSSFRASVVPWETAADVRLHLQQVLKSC
# CendR NRP1 mod: modulators of CendR peptide binding to NRP-1, primary screen, biochemical, fluorescence polarization, uHTS; inhibition, % at 25 µM; actives 0.85% (n = 360,000); AID 602438, 2012; FAM-RPARPAR peptide binding to NRP-1; Neuropilin-1 (Homo sapiens), O14786;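 active = inhibition or corrected inhibition above about 18%, plus a signal ratio from 0.5 to 1.5, limit read from the data, passing the limit was not always enough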
# HNF4A DNA FP: change in binding of human HNF4A to DNA, primary screen, biochemical, fluorescence polarization, FITC-DNA. 1 h. Hepatocyte nuclear factor 4-alpha (Homo sapiens), P41235. activity change, % at 10 µM. actives 0.3% (n = 360,000); in the data active = activity change above about 30%, passing the limit was not always enough
# CTSL1 counter: Fasciola hepatica cathepsin L1 inhibitors, primary screen, counter-screen for PFM18AAP inhibitor project, biochemical, QFRET, fluorogenic peptide substrate; recombinant F. hepatica cathepsin L1, Z-Leu-Arg-MCA fluorescence; inhibition, % at 5.96 µM; actives 0.49% (n = 300,000); AID 1906, 2009;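 active = inhibition above the mean of all tested compounds plus 3 SD, set per screening campaign, cut at about 17% in these data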;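 note: 0% = plate median of test compound wells and 100% = 1 µM Z-Phe-Ala-diazomethylketone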
# Rpn11 inh: Rpn11 (PSMD14) deubiquitinase inhibitors, primary screen, biochemical, fluorescence polarization, uHTS; human 26S proteasome, Ub4-pepOG fluorescence polarization; 20S core pre-blocked with epoxomicin; inhibition, % at 20 µM; AID 588493, 2011; actives 0.59% (n = 360,000);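 active = inhibition at 20 µM, scaled to each plate's controls, above about 33%, limit read from the data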
# TPT1 inh: Candida albicans TPT1 enzyme inhibitors, primary screen, biochemical, fluorescence polarization; tRNA 2'-phosphotransferase TPT1 (Candida albicans SC5314); recombinant caTPT1, FP RNA substrate dephosphorylation; inhibition, % at 5 µM; actives 0.81% (n = 300,000); AID 1962, 2009;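 active = inhibition above the mean of all tested compounds plus 3 SD, set per screening campaign, cut at about 24% in these data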;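 note: plate controls were DMSO alone for no effect and ferristatin control at 100 nM for full effect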
# * hit, by the source's call; · = no result shown.
SMILES,PHOSPHO1 inh,CendR NRP1 mod,HNF4A DNA FP,CTSL1 counter,Rpn11 inh,TPT1 inh
CCCCCc1cc(=O)oc2c(C(CCN3CCN(c4ccccc4)CC3)c3ccc4c(c3)OCO4)c(OC)cc(OC)c12 (centres undefined),31,18,-2,33*,0,-3
Clc1ccc(-c2nn3c(C4COc5ccccc5O4)nnc3s2)cc1 (centres undefined),92*,12,3,2,8,1
CC(=O)Nc1ccc(NC(=O)C2CCN(c3ccc(C(F)(F)F)cn3)CC2)cc1,35,3,3,0,-4,-3
O=C(COC(=O)c1cn(-c2ccccc2)nc1-c1cccs1)NC1CC1,65*,15,0,1,2,2
COC(=O)c1ccc[n+](CCc2c[nH]c3ccccc23)c1,·,-19,5,-3,-5,0
COc1cc(CCC(=O)Nc2ccc(C)c(S(=O)(=O)N(C)C)c2)cc(OC)c1OC,-1,11,0,0,-5,1
O=c1nc2c(O)cccn2c2c1c(=O)[nH]c1ccccc12,-22,48*,-78,·,-204,·
Nc1c(N(CCC2=CCCCC2)C(=O)COc2ccc(F)cc2)c(=O)[nH]c(=O)n1Cc1ccccc1,·,-7,5,·,3,·
CCOc1ccc(N2C(=O)CSC2=S)cc1,·,7,2,3,-5,2
COc1ccc(CCN2C(=O)C=CC2=O)cc1OC,·,0,-1,·,0,·
COc1cc(CNn2c(C)n[nH]c2=S)cc(Br)c1OCc1ccc(F)cc1,-11,-3,0,0,-4,-4
COc1cc(/C=C/C(=O)OCC(=O)Nc2ccc3c(c2)OCO3)ccc1O,·,-4,2,·,6,·
O=C(/C=C/c1ccc([N+](=O)[O-])cc1)c1ccco1,24,-12,-2,1,-9,-1
COC(=O)Nc1nnc(-c2ccncc2)s1,62*,-6,-3,4,-3,-2
COc1ccc(C(=O)CC(=O)c2ccc(F)cc2)cc1,·,-3,2,-1,-4,2
COC(=O)CCCC1=CC2=C(c3ccccc3)C(=O)C(C)(OC(=O)C3CCCC3)C(=O)C2=CN1C1CCCC1 (centres undefined),13,30*,3,6,-9,-3
CCC1=NN(C(=O)C(=O)Nc2ccc(OC)cc2)C(O)(C(F)(F)F)C1 (centres undefined),72*,6,-2,2,-5,-3
COc1ccc(N2CCN(S(=O)(=O)CCNC(=O)c3ccc(Br)o3)CC2)cc1,65*,8,6,-2,8,-1
COc1ccc(/C=C/C(=O)NC(=S)NNC(=O)Cc2cccs2)cc1OC,98*,3,-1,5,6,-1
CC(C)Oc1ccc(N2CC(C(=O)NC3=NCCS3)CC2=O)cc1 (centres undefined),64*,1,0,6,2,-3
Cc1c(N2C(=O)c3cccc4cccc(c34)C2=O)c(=O)n(-c2ccccc2)n1C,-22,9,-3,5,4,-4
CCOC(=O)C1(Cc2cccc(OC)c2)CCCN(C(=O)c2cc(C)on2)C1 (centres undefined),68*,-5,0,1,3,0
CN1CCN(C(=O)/C(=C/c2cccs2)NC(=O)c2ccco2)CC1,24,0,-4,-1,5,-1
Cc1ccccc1-n1c(SCC(=O)c2cc(C)n(C)c2C)nnc1-c1cccnc1,86*,5,-1,2,7,13
CCN(CC)CCn1c(=S)[nH]c2ccc(Cl)cc2c1=O,78*,-4,-3,-2,6,-1
SMILES,PHOSPHO1 inh,CendR NRP1 mod,HNF4A DNA FP,CTSL1 counter,Rpn11 inh,TPT1 inh
CCOC(=O)Cc1csc(NC(=O)Nc2ccc(Cl)cc2)n1,-3,26*,2,6,0,-2
CC(/C=N\NC(=O)c1cccnc1)c1ccccc1 (centres undefined),·,33*,4,-4,-6,-7
COC(=O)[C@@H]1CCCN1Cc1c(C(=O)N2CCOCC2)nc2c(C)cccn12,28,-3,-3,-1,0,-2
CCc1nc(Nc2ccccc2O)c2oc3ccccc3c2n1,6,15,-3,·,-17,·
CCOc1cc(/C=N/NC(=O)C(C)Sc2ccccn2)ccc1O (centres undefined),9,0,0,0,0,-3
CC(C)c1ccc(CN(C(=O)c2cccs2)C2CCS(=O)(=O)C2)cc1 (centres undefined),16,18*,3,9,3,-2
O=[N+]([O-])c1ccc(NC(=S)NCCc2ccccc2)cc1,-21,2,3,0,-4,1
COCCNc1nnc(SCC(=O)NC(=O)c2ccccc2)s1,·,22,-1,-4,7,-3
CCSc1nnc(NC(=O)C2Cc3ccccc3CN2C(=O)c2ccco2)s1 (centres undefined),61*,-26,-3,-1,11,4
Cc1ccccc1NC(=O)C1Cc2ccccc2CN1C(=O)OCc1ccccc1 (centres undefined),11,9,2,-3,-3,-4
Cc1cc(N=Nc2c(O)c3ccccc3[nH]c2=O)ccc1N=Nc1ccc(C(=O)N(C)C)cc1,27,23*,-2,·,13,·
CCCCCc1cc(=O)oc2c(C(CCN3CCCC3)c3ccc(N(C)C)cc3)c(OC)cc(OC)c12 (centres undefined),26,2,1,2,9,0
COc1cccc(CN(C)C(=O)c2cc(COc3ccc4ncccc4c3)on2)c1,61*,2,-3,1,1,-1
C=CCn1c(COc2ccc(F)cc2)nnc1SCC(=O)NC(=O)NCc1ccco1,93*,-20,-12,2,-32,1
CCOC(=O)N1CCN(C(=O)C2CCN(S(=O)(=O)c3ccc(OCC)cc3)CC2)CC1,-9,26*,0,-3,-6,-1
COc1ccc(OC)c(C2CC(=O)N3CN(c4cccc(Cl)c4)CSC3=C2C#N)c1 (centres undefined),94*,-9,-2,2,9,-2
COc1ccc(-c2cc(C(F)(F)F)nc(SCC(=O)NCCN3CCOCC3)n2)cc1OC,-38,31*,1,3,0,-2
O=C(O)c1cccc(N/N=C/c2ccc(OC(F)(F)F)cc2)c1,·,8,0,7,-14,-2
CC(=O)[C@@H]1[C@@H]2C(=O)N(Cc3ccccc3)C(=O)[C@@H]2C2c3ccccc3C=CN21 (some centres undefined),24,-7,-13,2,-31,-1
Cc1ccc(OCCNC(=O)CNC(=O)c2ccc3c(c2)OCO3)cc1,·,-8,1,-2,-2,3
CCCCCCSc1nnc(-c2cnn(-c3ccccc3)c2-n2cccc2)n1C,12,12,2,6,-4,-7
CCCCC(=O)N(C)c1c(CC)nc2c(OCc3ccccc3C)cccn12,·,22*,2,·,-3,·
